# Laboratory results: PubChem BioAssay AID1159580 (chemical genetic matrix, 2015)
# The whole screen tested about 5,500 compounds, of which about 2,000 (36%) were called active. Inconclusive results (about 18%) are left out. The list shows a part of the results. A number with no mark means an inactive call. No stated cut-off is given here; in the data, active means normalized growth mostly below about 0.91 (no sharp cut-off); inconclusive means no clear call, values can overlap the other calls; inactive means mostly above about 0.92.
# Assay: chemical genetic growth profiling, strain panel (AID 1159580);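 further: tested at 20 µM; growth read once vehicle control cultures reached saturation at 30 °C; 1 = growth at the plate median or of vehicle wells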
# Settings: S. cerevisiae deletion strains, growth OD
structure (smiles),measurement,setting,value
CC(C)c1cc2c(c(O)c1O)[C@@]1(C(=O)O)CCCC(C)(C)C1CC2 (stereo partly drawn),normalized growth,"locus YJL187C, strain SWE1, stronger effect = lower value",0.972
same,normalized growth,"locus YJR043C, strain POL32, stronger effect = lower value",0.982
same,normalized growth,"locus YJR066W, strain TOR1, stronger effect = lower value",0.84
same,normalized growth,"locus YJR075W, strain HOC1, stronger effect = lower value",0.947
same,normalized growth,"locus YKL009W, strain mrt4, stronger effect = lower value",0.95
same,normalized growth,"locus YKL068W, stronger effect = lower value",1.02
same,normalized growth,"locus YKL085W, strain MDH1 (second series), stronger effect = lower value",0.913 (active)
same,normalized growth,"locus YKL085W, strain MDH1, stronger effect = lower value",0.913 (active)
same,normalized growth,"locus YKL160W, strain elf1, stronger effect = lower value",0.957
same,normalized growth,"locus YKR001C, strain vps1, stronger effect = lower value",0.866 (active)
same,normalized growth,"locus YKR026C, strain gcn3, stronger effect = lower value",0.994
same,normalized growth,"locus YKR091W, strain srl3, stronger effect = lower value",0.988
same,normalized growth,"locus YLL001W, strain dnm1, stronger effect = lower value",0.984
same,normalized growth,"locus YLL026W, stronger effect = lower value",0.932
same,normalized growth,"locus YLL041C, strain sdh2, stronger effect = lower value",0.664 (active)
same,normalized growth,"locus YLR027C, strain aat2, stronger effect = lower value",0.884 (active)
same,normalized growth,"locus YLR039C, strain RIC1, stronger effect = lower value",0.831
same,normalized growth,"locus YLR058C, strain SHM2, stronger effect = lower value",1
same,normalized growth,"locus YLR102C, strain apc9, stronger effect = lower value",1.01
same,normalized growth,"locus YLR113W, strain HOG1, stronger effect = lower value",0.434 (active)
same,normalized growth,"locus YLR221C, strain rsa3, stronger effect = lower value",0.792 (active)
same,normalized growth,"locus YLR258W, strain gsy2, stronger effect = lower value",0.859 (active)
same,normalized growth,"locus YLR262C, strain YPT6 (second series), stronger effect = lower value",0.552 (active)
same,normalized growth,"locus YLR262C, strain YPT6, stronger effect = lower value",0.546 (active)
same,normalized growth,"locus YLR268W, strain sec22, stronger effect = lower value",0.901
same,normalized growth,"locus YLR320W, strain mms22, stronger effect = lower value",0.809 (active)
same,normalized growth,"locus YLR330W, strain CHS5, stronger effect = lower value",0.944
same,normalized growth,"locus YLR342W, strain FKS1 (second series), stronger effect = lower value",0.84
same,normalized growth,"locus YLR342W, strain FKS1, stronger effect = lower value",0.968
same,normalized growth,"locus YLR357W, strain rsc2, stronger effect = lower value",0.949
same,normalized growth,"locus YLR370C, strain arc18, stronger effect = lower value",0.974
same,normalized growth,"locus YLR371W, strain rom2, stronger effect = lower value",0.976
same,normalized growth,"locus YLR384C, strain iki3, stronger effect = lower value",1
same,normalized growth,"locus YLR418C, strain cdc73, stronger effect = lower value",0.642 (active)
same,normalized growth,"locus YML016C, strain PPZ1, stronger effect = lower value",0.994
same,normalized growth,"locus YML032C, strain rad52, stronger effect = lower value",0.993
same,normalized growth,"locus YML120C, strain ndi1, stronger effect = lower value",0.984
same,normalized growth,"locus YML124C, strain tub3, stronger effect = lower value",1.01
same,normalized growth,"locus YMR058W, strain fet3, stronger effect = lower value",0.815 (active)
same,normalized growth,"locus YMR078C, strain ctf18, stronger effect = lower value",1
same,normalized growth,"locus YMR125W, strain sto1, stronger effect = lower value",0.827 (active)
same,normalized growth,"locus YMR129W, stronger effect = lower value",0.99
same,normalized growth,"locus YMR205C, strain PFK2, stronger effect = lower value",0.873 (active)
same,normalized growth,"locus YMR223W, strain ubp8, stronger effect = lower value",0.964
same,normalized growth,"locus YMR231W, strain pep5, stronger effect = lower value",0.97
same,normalized growth,"locus YMR307W, strain GAS1, stronger effect = lower value",0.472 (active)
same,normalized growth,"locus YNL067W, strain RPL9B, stronger effect = lower value",0.972
same,normalized growth,"locus YNL071W, strain lat1, stronger effect = lower value",0.207 (active)
same,normalized growth,"locus YNL153C, strain GIM3, stronger effect = lower value",0.985
same,normalized growth,"locus YNL183C, strain NPR1, stronger effect = lower value",0.9
same,normalized growth,"locus YNL209W, strain ssb2, stronger effect = lower value",0.962
same,normalized growth,"locus YNL233W, strain BNI4, stronger effect = lower value",0.955
same,normalized growth,"locus YNL248C, strain rpa49, stronger effect = lower value",0.98
same,normalized growth,"locus YNL250W, strain rad50, stronger effect = lower value",1.01
same,normalized growth,"locus YNL271C, strain bni1, stronger effect = lower value",0.908 (active)
same,normalized growth,"locus YNL298W, strain CLA4, stronger effect = lower value",0.874 (active)
same,normalized growth,"locus YNL307C, strain MCK1, stronger effect = lower value",0.956
same,normalized growth,"locus YNL322C, strain KRE1 (second series), stronger effect = lower value",1.03
same,normalized growth,"locus YNR049C, strain mso1, stronger effect = lower value",0.997
same,normalized growth,"locus YNR052C, strain pop2, stronger effect = lower value",0.973
same,normalized growth,"locus YOL012C, strain htz1",0.721
same,normalized growth,"locus YOL147C, strain pex11, stronger effect = lower value",1.04
same,normalized growth,"locus YOR001W, strain rrp6, stronger effect = lower value",0.992
same,normalized growth,"locus YOR061W, strain CKA2, stronger effect = lower value",1
same,normalized growth,"locus YOR069W, strain VPS5, stronger effect = lower value",0.998
same,normalized growth,"locus YOR070C, strain gyp1, stronger effect = lower value",0.92 (active)
same,normalized growth,"locus YOR080W, strain dia2, stronger effect = lower value",0.987
same,normalized growth,"locus YOR083W, strain WHI5, stronger effect = lower value",0.965
same,normalized growth,"locus YOR106W, strain vam3, stronger effect = lower value",0.871
same,normalized growth,"locus YOR136W, strain idh2, stronger effect = lower value",1
same,normalized growth,"locus YOR144C, strain elg1, stronger effect = lower value",1.01
same,normalized growth,"locus YOR184W, strain ser1, stronger effect = lower value",0.964
same,normalized growth,"locus YOR231W, strain MKK1, stronger effect = lower value",0.394 (active)
same,normalized growth,"locus YOR265W, strain rbl2, stronger effect = lower value",0.982
same,normalized growth,"locus YOR270C, strain vph1, stronger effect = lower value",0.954
same,normalized growth,"locus YOR290C, strain snf2, stronger effect = lower value",0.945
same,normalized growth,"locus YOR316C, strain cot1, stronger effect = lower value",1.02
same,normalized growth,"locus YPL051W, strain arl3, stronger effect = lower value",0.897 (active)
same,normalized growth,"locus YPL078C, strain atp4, stronger effect = lower value",1.01
same,normalized growth,"locus YPL106C, strain sse1, stronger effect = lower value",0.968
same,normalized growth,"locus YPL240C, strain hsp82, stronger effect = lower value",0.614 (active)
same,normalized growth,"locus YPL241C, strain CIN2, stronger effect = lower value",0.914 (active)
same,normalized growth,"locus YPL256C, strain CLN2, stronger effect = lower value",0.421 (active)
same,normalized growth,"locus YPR119W, strain clb2, stronger effect = lower value",1.03
same,normalized growth,"locus YPR141C, strain kar3, stronger effect = lower value",0.992
same,normalized growth,"locus YPR163C, strain tif3, stronger effect = lower value",0.964
same,normalized growth,"locus YPR167C, strain met16, stronger effect = lower value",1
same,normalized growth,"strain wtn01, stronger effect = lower value",0.936
